# Measured values published in PubChem BioAssay (NCI).
# This is part of a sample that, as a whole, favours compounds with a hit. Of some 83,000 tested, about 20% had one in any assay.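 Method: cells in 96-well plates; compound added at one concentration; 48 h incubation; percent growth measured; values under 10 scored active.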 Values without a mark were called inactive. Calls of active or inactive are those of the source.
# Columns and labels:
# Assay in all cases: NCI-60 one-dose screen, 48 h (100 = growth as untreated, 0 = no growth, -100 = all killed)
# Conditions in all cases: 10 µM unless noted
# T-47D breast = tested on: T-47D breast
# BT-549 breast = tested on: BT-549 breast
# MDA-MB-435 melanoma = tested on: MDA-MB-435 melanoma
# SW-620 colon = tested on: SW-620 colon
# MCF7 breast = tested on: MCF7 breast
# HCT-116 colon = tested on: HCT-116 colon
# HCC-2998 colon = tested on: HCC-2998 colon
# KM12 colon = tested on: KM12 colon
Structure (SMILES),growth (T-47D breast),growth (BT-549 breast),growth (MDA-MB-435 melanoma),growth (SW-620 colon),growth (MCF7 breast),growth (HCT-116 colon),growth (HCC-2998 colon),growth (KM12 colon)
O=C(/C=C/c1c(-c2ccc(Cl)cc2)nn(-c2ccccc2)c1C(F)(F)F)c1ccc(Cl)cc1,64.8%,97.4%,97.9%,104%,61.8%,63.4%,103%,84.8%
C[C@H](c1nc2ccc(N)cc2[nH]1)[C@H]1CC[C@H]2[C@@H]3CCC4=CC(=O)CC[C@]4(C)[C@H]3CC[C@]12C,77.8%,70%,95.7%,102%,67.9%,74.6%,93.5%,91.8%
O=C(NNc1nc2c(F)cccc2n2cccc12)c1cnccn1,22.8%,38%,32%,29%,10.5%,12.4%,52.9%,23.2%
COc1ccc(C(=O)C2C(C#N)C(C#N)C3c4ccccc4C=CN23)cc1 (stereo unspecified),61.5%,95%,96.1%,99.7%,91.3%,86.1%,101%,98.3%
COc1ccc(/C=C/c2nc(Nc3ccc(S(=O)(=O)Nc4nc(C)cc(C)n4)cc3)c3ccccc3n2)cc1,49.1%,87.9%,60.6%,61.1%,42.2%,66.4%,74.9%,47.5%
COc1ccc(C/C(C)=C(/c2ccc(OCCCN(C)C)cc2)c2ccc(OC(C)=O)cc2)cc1,56.4%,89%,48.4%,87.8%,18.1%,55.3%,70.3%,80.7%
Cc1c(C(=O)NCCC(=O)NO)sc2ncnc(Nc3ccc(F)c(Cl)c3)c12,107%,114%,102%,101%,95.2%,107%,105%,104%
COc1cc(/C=N/NC(=O)c2cnn3c2NC(c2ccccc2)C3)ccc1OCc1ccccc1 (stereo unspecified),8.39% (active),-6.73% (active),-28.3% (active),-1% (active),0.769% (active),-15.1% (active),32.8%,2.22% (active)
NS(=O)(=O)c1ccc(CCN2C(=O)c3cc(Cl)c(Cl)cc3C2=O)cc1,98.4%,109%,108%,110%,98.6%,100%,,100%
Fc1ccc2c(-c3cncn3CCc3ccccc3)c[nH]c2c1,74.4%,105%,93.2%,90.8%,86.6%,75.7%,102%,97.9%
Cc1ccc(-n2c3c(c(-c4ccccc4)c2-c2ccccc2)C2=NCCN2C=N3)cc1,72.7%,107%,97.8%,89.9%,86.8%,76.5%,108%,90.5%
CCOC(=O)[C@@H](C)C[C@H](Cc1ccccc1)NC(=O)c1csc([C@@H](C[C@H](C(C)C)N(C)C(=O)[C@@H](NC(=O)[C@H]2C[C@H](O[Si](C)(C)C(C)(C)C)CCN2C)C(C)C)OC(C)=O)n1,37% [9.25 µM],-29.6% [9.25 µM] (active),-57.5% [9.25 µM] (active),11.8% [9.25 µM],13% [9.25 µM],-25.9% [9.25 µM] (active),-1.53% [9.25 µM] (active),2.03% [9.25 µM] (active)
Cc1ccc(NS(=O)(=O)c2ccc(-c3cnc(C4CC4)o3)cc2)cc1C(F)(F)F,55.1%,63.8%,-4.02% (active),37.2%,26.6%,41.1%,84.1%,38.6%
O=[N+]([O-])CC(c1ccccc1F)c1c[nH]c2ccccc12 (stereo unspecified),59.4%,73.8%,3.66% (active),39%,54.3%,65.2%,80.6%,59.5%
c1ccc(-c2cn3c(ccc4ccccc43)n2)cc1,66.5%,63.6%,-34.7% (active),22.8%,28.5%,35%,75.5%,23.4%
O=C1Nc2ccccc2/C1=C\c1c(-c2ccc(F)cc2)nc2ccccn12,60.6%,69.6%,-21.1% (active),64.5%,62.8%,64.2%,130%,46.3%

Structure (SMILES),growth (T-47D breast),growth (BT-549 breast),growth (MDA-MB-435 melanoma),growth (SW-620 colon),growth (MCF7 breast),growth (HCT-116 colon),growth (HCC-2998 colon),growth (KM12 colon)
COc1ccc(-c2nc([C@@H](C)Sc3nc(N)cc(N)n3)c(C)s2)cc1OCCN1CCOCC1,99.5%,96.1%,110%,107%,101%,103%,,104%
COc1ccc(C(=O)c2cc(C)c(OC)c(C)c2)c(OC)c1OC(=O)C(Cl)Cl,59.5%,11.4%,-28.4% (active),20%,12.4%,1.56% (active),9.93% (active),8.08% (active)
O=C(/C(=C\c1ccc([N+](=O)[O-])cc1)S(=O)Cc1ccc(Cl)cc1)c1ccc(Cl)cc1 (stereo unspecified),51.6%,94.6%,82.6%,28%,49%,4.9% (active),80.4%,73.8%
CC(C)N1C(=O)/C(=C2\SC(=S)N(C(C)C)C2=O)SC1=S,82.8%,98.7%,100%,94.9%,96.8%,95%,98.3%,99.9%
Cc1cccc(-c2cn3ccnc3c(-c3ccc4ncn(Cc5ccccc5)c4c3)n2)c1,13.9%,101%,99.1%,100%,77.8%,63.3%,111%,78%
COc1ccc(CCn2cncc2-c2c[nH]c3ccccc23)cc1,80.2%,90%,100%,87.9%,78.7%,80.5%,91.8%,97.8%
CCOC(=O)CSc1nc2ccccc2c(=O)n1Cc1ccc(S(N)(=O)=O)cc1,102%,105%,102%,98.6%,96.7%,102%,109%,104%
COc1ccc(C(=O)Cn2c(C(=O)c3ccccc3)nc3ccccc32)cc1,38.1%,51.7%,-43.3% (active),10.6%,17.5%,15.7%,26.5%,20.4%
COc1ccc(/C=C/c2nc(Nc3ccc(S(=O)(=O)NC(C)=O)cc3)c3ccccc3n2)cc1,67.7%,86.8%,63%,68.2%,46.7%,47.4%,82.1%,57.8%
C=C(C)[C@@H]1CC[C@]2(C(=O)N[C@@H](Cc3ccccc3)C(=O)OC)CC[C@]3(C)[C@H](CC[C@@H]4[C@@]5(C)CCC(=O)C(C)(C)[C@@H]5CC[C@]43C)[C@@H]12,64.8%,105%,90.6%,95.4%,84.6%,68.4%,98.2%,75.2%
CN(C)CC(O)c1ccc(/C=C/c2ccc(Cl)cc2)cc1 (stereo unspecified),30.9%,78.8%,-48.2% (active),-68.7% (active),-81.6% (active),-58.3% (active),-69% (active),-91.5% (active)
CCOC(=O)Nc1ccc(-c2ccc3c(c2)NC(=O)/C3=C\c2ccc[nH]2)cc1,6.7% (active),56.4%,102%,113%,10%,107%,85.8%,63.6%
COc1cc(/C=N/NC(=O)c2cnn3c2NC(c2ccccc2)C3)ccc1Oc1ccccc1 (stereo unspecified),28.6%,6.76% (active),-22.9% (active),24.9%,9.6% (active),1.82% (active),57.3%,16.6%
O=C(CCN1CCCC1)Nc1ccc2c(NCCCc3ccccc3)c3ccccc3nc2c1,11.6%,47.7%,-87.8% (active),-63.3% (active),-44.3% (active),-63.5% (active),2.16% (active),-10% (active)
O=C1C=CC(=O)N1c1cccc(Cl)c1,93.7%,108%,101%,76%,112%,89.7%,104%,104%
